Screen size: about 5,500 compounds; about 2,000 (36%) were called active. Not shown: some 18% with an inconclusive outcome. No stated cut-off is given here; in the data, active means normalized growth mostly below about 0.91 (no sharp cut-off); inconclusive means no clear call, values can overlap the other calls; inactive means mostly above about 0.92. The list shows a part of the results.
Test: chemical genetic growth profiling, strain panel (AID 1159580);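 further: tested at 20 µM; growth read once vehicle control cultures reached saturation at 30 °C; 1 = growth at the plate median or of vehicle wells; lower values mean less growth of the strain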
Details: growth OD

Measured: normalized growth

CCOc1ccc2c(c1)C(C)=CC(C)(C)N2
inactive: S. cerevisiae deletion strains, locus YJR043C, strain POL32, active compounds read low 0.979 | S. cerevisiae deletion strains, locus YJR075W, strain HOC1, active compounds read low 0.975 | S. cerevisiae deletion strains, locus YKL009W, strain mrt4, active compounds read low 0.988 | S. cerevisiae deletion strains, locus YKL068W, active compounds read low 0.989 | S. cerevisiae deletion strains, locus YKL085W, strain MDH1 (second series), active compounds read low 0.987 | S. cerevisiae deletion strains, locus YKL085W, strain MDH1, active compounds read low 0.987 | S. cerevisiae deletion strains, locus YKL160W, strain elf1, active compounds read low 0.996 | S. cerevisiae deletion strains, locus YKL190W, strain CNB1, active compounds read low 0.997 | S. cerevisiae deletion strains, locus YKR001C, strain vps1, active compounds read low 0.976 | S. cerevisiae deletion strains, locus YKR026C, strain gcn3, active compounds read low 0.979 | S. cerevisiae deletion strains, locus YKR091W, strain srl3, active compounds read low 0.98 | S. cerevisiae deletion strains, locus YLL001W, strain dnm1, active compounds read low 1 | S. cerevisiae deletion strains, locus YLL026W, active compounds read low 0.986 | S. cerevisiae deletion strains, locus YLL041C, strain sdh2, active compounds read low 0.989 | S. cerevisiae deletion strains, locus YLR027C, strain aat2, active compounds read low 1.01 | S. cerevisiae deletion strains, locus YLR039C, strain RIC1, active compounds read low 0.997 | S. cerevisiae deletion strains, locus YLR058C, strain SHM2, active compounds read low 0.984 | S. cerevisiae deletion strains, locus YLR102C, strain apc9, active compounds read low 0.992 | S. cerevisiae deletion strains, locus YLR221C, strain rsa3, active compounds read low 1 | S. cerevisiae deletion strains, locus YLR258W, strain gsy2, active compounds read low 0.997 | S. cerevisiae deletion strains, locus YLR262C, strain YPT6 (second series), active compounds read low 0.981 | S. cerevisiae deletion strains, locus YLR262C, strain YPT6, active compounds read low 0.969 | S. cerevisiae deletion strains, locus YLR268W, strain sec22, active compounds read low 0.924 | S. cerevisiae deletion strains, locus YLR320W, strain mms22, active compounds read low 0.982 | S. cerevisiae deletion strains, locus YLR330W, strain CHS5, active compounds read low 1 | S. cerevisiae deletion strains, locus YLR342W, strain FKS1 (second series), active compounds read low 0.999 | S. cerevisiae deletion strains, locus YLR342W, strain FKS1, active compounds read low 0.987 | S. cerevisiae deletion strains, locus YLR357W, strain rsc2, active compounds read low 0.963 | S. cerevisiae deletion strains, locus YLR370C, strain arc18, active compounds read low 0.998 | S. cerevisiae deletion strains, locus YLR371W, strain rom2, active compounds read low 0.976 | S. cerevisiae deletion strains, locus YLR384C, strain iki3, active compounds read low 0.989 | S. cerevisiae deletion strains, locus YLR418C, strain cdc73, active compounds read low 0.983 | S. cerevisiae deletion strains, locus YML016C, strain PPZ1, active compounds read low 0.984 | S. cerevisiae deletion strains, locus YML032C, strain rad52, active compounds read low 0.977 | S. cerevisiae deletion strains, locus YML120C, strain ndi1, active compounds read low 1 | S. cerevisiae deletion strains, locus YML124C, strain tub3, active compounds read low 0.989 | S. cerevisiae deletion strains, locus YMR058W, strain fet3, active compounds read low 0.988 | S. cerevisiae deletion strains, locus YMR078C, strain ctf18, active compounds read low 0.972 | S. cerevisiae deletion strains, locus YMR125W, strain sto1, active compounds read low 0.981 | S. cerevisiae deletion strains, locus YMR129W, active compounds read low 0.991 | S. cerevisiae deletion strains, locus YMR205C, strain PFK2, active compounds read low 0.987 | S. cerevisiae deletion strains, locus YMR223W, strain ubp8, active compounds read low 0.998 | S. cerevisiae deletion strains, locus YMR231W, strain pep5, active compounds read low 0.963 | S. cerevisiae deletion strains, locus YMR263W, strain SAP30, active compounds read low 0.981 | S. cerevisiae deletion strains, locus YMR307W, strain GAS1, active compounds read low 0.971 | S. cerevisiae deletion strains, locus YNL067W, strain RPL9B, active compounds read low 0.977 | S. cerevisiae deletion strains, locus YNL071W, strain lat1, active compounds read low 0.991 | S. cerevisiae deletion strains, locus YNL128W, strain TEP1, active compounds read low 0.99 | S. cerevisiae deletion strains, locus YNL153C, strain GIM3, active compounds read low 0.98 | S. cerevisiae deletion strains, locus YNL209W, strain ssb2, active compounds read low 0.994 | S. cerevisiae deletion strains, locus YNL233W, strain BNI4, active compounds read low 0.978 | S. cerevisiae deletion strains, locus YNL248C, strain rpa49, active compounds read low 0.986 | S. cerevisiae deletion strains, locus YNL250W, strain rad50, active compounds read low 0.986 | S. cerevisiae deletion strains, locus YNL271C, strain bni1, active compounds read low 0.968 | S. cerevisiae deletion strains, locus YNL298W, strain CLA4, active compounds read low 0.974 | S. cerevisiae deletion strains, locus YNL307C, strain MCK1, active compounds read low 0.985 | S. cerevisiae deletion strains, locus YNL322C, strain KRE1 (second series), active compounds read low 0.984 | S. cerevisiae deletion strains, locus YNL322C, strain KRE1, active compounds read low 0.993 | S. cerevisiae deletion strains, locus YNR049C, strain mso1, active compounds read low 0.989 | S. cerevisiae deletion strains, locus YNR052C, strain pop2, active compounds read low 1 | S. cerevisiae deletion strains, locus YOL006C, strain TOP1, active compounds read low 0.841 | S. cerevisiae deletion strains, locus YOL012C, strain htz1 1.09 | S. cerevisiae deletion strains, locus YOL147C, strain pex11, active compounds read low 0.98 | S. cerevisiae deletion strains, locus YOR001W, strain rrp6, active compounds read low 1.01 | S. cerevisiae deletion strains, locus YOR061W, strain CKA2, active compounds read low 0.981 | S. cerevisiae deletion strains, locus YOR069W, strain VPS5, active compounds read low 0.984 | S. cerevisiae deletion strains, locus YOR070C, strain gyp1, active compounds read low 0.995 | S. cerevisiae deletion strains, locus YOR080W, strain dia2, active compounds read low 0.989 | S. cerevisiae deletion strains, locus YOR083W, strain WHI5, active compounds read low 0.989 | S. cerevisiae deletion strains, locus YOR106W, strain vam3, active compounds read low 1 | S. cerevisiae deletion strains, locus YOR136W, strain idh2, active compounds read low 0.99 | S. cerevisiae deletion strains, locus YOR144C, strain elg1, active compounds read low 0.992 | S. cerevisiae deletion strains, locus YOR184W, strain ser1, active compounds read low 0.969 | S. cerevisiae deletion strains, locus YOR265W, strain rbl2, active compounds read low 1.03 | S. cerevisiae deletion strains, locus YOR270C, strain vph1, active compounds read low 1 | S. cerevisiae deletion strains, locus YOR290C, strain snf2, active compounds read low 0.991 | S. cerevisiae deletion strains, locus YOR316C, strain cot1, active compounds read low 0.983 | S. cerevisiae deletion strains, locus YPL051W, strain arl3, active compounds read low 0.985 | S. cerevisiae deletion strains, locus YPL055C, strain LGE1, active compounds read low 0.997 | S. cerevisiae deletion strains, locus YPL078C, strain atp4, active compounds read low 1.02 | S. cerevisiae deletion strains, locus YPL106C, strain sse1, active compounds read low 0.964 | S. cerevisiae deletion strains, locus YPL240C, strain hsp82, active compounds read low 0.991 | S. cerevisiae deletion strains, locus YPL241C, strain CIN2, active compounds read low 0.997 | S. cerevisiae deletion strains, locus YPR119W, strain clb2, active compounds read low 0.984 | S. cerevisiae deletion strains, locus YPR141C, strain kar3, active compounds read low 0.973 | S. cerevisiae deletion strains, locus YPR163C, strain tif3, active compounds read low 0.978 | S. cerevisiae deletion strains, locus YPR167C, strain met16, active compounds read low 0.987 | S. cerevisiae deletion strains, strain wtn01, active compounds read low 0.967 | S. cerevisiae strains, strain wild type, active compounds read low 0.996

Reference: PubChem BioAssay AID1159580 (chemical genetic matrix, 2015)
